The record followed here is PubChem BioAssay.

The nature of experiment [1]: rapamycin-like changes in RPL19A-GFP expression – cell-based, S. cerevisiae, multiplex flow cytometry, primary screen (AID 1862; in the data active means percent of DMSO control GFP below about 86%;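 further: lower values mimic rapamycin by blocking the RPL19A rise seen in DMSO cells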). As to conditions: S. cerevisiae RPL19A-GFP strain, flow cytometry fluorescence, 3 h; at 10 µM; stronger effect = lower value. (In general: A flow cytometer gives signals particle by particle.)
The nature of experiment [2]: TOR pathway GLN3 branch reporter MEP2-GFP changes – S. cerevisiae, multiplex flow cytometry, primary screen (AID 1867;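 active means GFP response, as percent of the DMSO control, above the screen-wide mean plus 3 SD, about 139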;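 further: median GFP channel fluorescence of barcode-gated MEP2-GFP cells measured by flow cytometry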). The settings on record: S. cerevisiae MEP2-GFP strain, 3 h, at 10 µM, stronger effect = higher value.
A short description of experiment [3]: TOR pathway RTG branch CIT2 reporter changes – S. cerevisiae, GFP fusion, multiplex flow cytometry, primary screen (AID 1870;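 active means percent response above a set limit, the screen-wide mean plus 3 SD, cut at about 130% in these data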;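 further: barcoded CIT2-GFP strain pooled with four other GFP strains with rapamycin as positive control; median GFP fluorescence per well over plate mean of DMSO wells so 100% = DMSO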). As to conditions: S. cerevisiae CIT2-GFP expression, 3 h, at 10 µM, stronger effect = higher value.
Experiment [4] is described as follows: TOR pathway LAP4-GFP level changes – S. cerevisiae, multiplex flow cytometry, primary screen (AID 1873;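 active means GFP signal, as percent of the solvent control, above the screen mean plus 3 SD, about 149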). As to conditions: S. cerevisiae LAP4-GFP expression, 3 h, at 10 µM, stronger effect = higher value.
The nature of experiment [5]: yeast AGP1-GFP level changes, GLN3 branch – cell-based, multiplex flow cytometry, S. cerevisiae, primary screen (AID 1887;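 active means GFP signal above the screen-wide mean plus 3 SD, that is over about 124.5% of the solvent control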;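 further: AGP1-GFP fusion strain of S. cerevisiae within a five-strain barcoded multiplex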). The settings on record: 3 h, at 10 µM, stronger effect = higher value.
Experiment [6] is described as follows: reduced mouse 2C T cell binding to pMHC/ICAM-1 vesicles – MLPCN validation set, flow cytometry, LFA-1/ICAM-1 modulator project, pilot screen (AID 2523;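 active means response below a set limit, under 55% cells CD8-positive and vesicle-bound, and CD8 cells' 90th-percentile brightness under 279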;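 on vesicle binding response: mean PE anti-B7-1 fluorescence of CD8+ cells relative to row control; 100% = QL9-loaded vesicles with DMSO vehicle in the same plate row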). As to conditions: 2C mouse CD8+ T cells, at 7 µM, stronger effect = lower value; double positive events: measured here: CD8+/vesicle+ event percentage.
Experiment [7] concerns the target Integrin beta-1 (Homo sapiens) + Integrin alpha-4 (Homo sapiens) (UniProt P13612+P05556). The experiment in a line: alpha4beta1 integrin LIBS antibody binding reduction – U937 cells, HUTS-21 mAb, flow cytometry, validation set, VLA-4 allosteric modulator project, pilot screen (AID 2674;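 active means inhibition above 50%, about 3 SD of the validation set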;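 further: antibody binding induced by the VLA-4 ligand LDV present at three times its Kd; 0% = LDV ligand with antibody and no compound and 100% = antibody without LDV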). As to conditions: HUTS-21 LIBS mAb binding, at 6.7 µM, stronger effect = higher value.
The nature of experiment [8]: calorie-restriction mimetic ROS inhibitors, yeast – validation compound set, pilot screen (AID 2706;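 active means superoxide response below 65% of plate, a cut near 3 SD across the whole screen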;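 further: yeast exposed to compound for one week at 30 degrees C before staining; 100% = mean of all compound wells on the same plate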). As to conditions: S. cerevisiae aging, superoxide DHE fluorescence; at 10 µM; stronger effect = lower value.
Experiment [9] has as its target Beta-adrenergic receptor kinase 1 (Homo sapiens) (UniProt P25098). The experiment in a line: GRK2 binders displacing RNA aptamer, biochemical, validation, human GRK2, bead flow cytometry (AID 488806;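 active means aptamer binding inhibition above 30%, about 3 SD of noise from non-fluorescent compounds; inactive means inhibition at or below 30%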). As to conditions: bead-bound GRK2, FAM-aptamer displacement, at 10 µM, stronger effect = higher value.
For experiment [10], the target named is Beta-2 adrenergic receptor (Homo sapiens) (UniProt P07550). The experiment in a line: agonist-induced loss of surface beta2AR – cell-based, FAP fluorogen, flow cytometry, validation set, pilot screen (AID 504459;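 active means percent response above 42, roughly 3 SD of non-fluorescent test compounds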;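 further: agonist-driven loss of surface beta2AR via internalization measured by FAP dye flow cytometry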). As to conditions: Am2.2-beta2AR cells, at 10 µM, stronger effect = higher value.
Sequence of Beta-2 adrenergic receptor (Homo sapiens) (P07550 whole entry, looked up): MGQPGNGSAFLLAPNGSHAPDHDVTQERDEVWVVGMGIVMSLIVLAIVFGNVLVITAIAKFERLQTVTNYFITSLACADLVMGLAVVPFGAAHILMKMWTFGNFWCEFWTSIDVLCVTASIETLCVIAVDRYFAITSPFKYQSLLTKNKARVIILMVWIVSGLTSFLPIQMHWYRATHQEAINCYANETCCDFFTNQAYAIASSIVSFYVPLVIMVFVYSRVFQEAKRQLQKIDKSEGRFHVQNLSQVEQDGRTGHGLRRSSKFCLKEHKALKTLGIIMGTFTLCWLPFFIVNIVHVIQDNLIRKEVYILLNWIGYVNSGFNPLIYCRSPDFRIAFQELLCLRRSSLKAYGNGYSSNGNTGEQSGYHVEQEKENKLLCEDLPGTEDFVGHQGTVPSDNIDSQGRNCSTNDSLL
For experiment [11], the target named is AP-2 complex subunit beta (Homo sapiens) (UniProt P63010). The experiment in a line: beta-arrestin/AP2 interaction blockers – biochemical, validation set, GST-AP2 beads, flow cytometry, pilot screen (AID 504541;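 active means inhibition above 54%, about 3 SD of non-fluorescent compounds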;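 further: AP2 carries R879A mutation and is captured from E. coli lysate; bead-bound FITC arrestin peptide fluorescence measuring arrestin peptide binding to AP2; 0% = DMSO wells and 100% = excess unlabeled arrestin peptide control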). As to conditions: FITC arrestin peptide, at 10 µM, stronger effect = higher value.
Sequence of AP-2 complex subunit beta (Homo sapiens) (P63010 whole entry, looked up, one chain of several): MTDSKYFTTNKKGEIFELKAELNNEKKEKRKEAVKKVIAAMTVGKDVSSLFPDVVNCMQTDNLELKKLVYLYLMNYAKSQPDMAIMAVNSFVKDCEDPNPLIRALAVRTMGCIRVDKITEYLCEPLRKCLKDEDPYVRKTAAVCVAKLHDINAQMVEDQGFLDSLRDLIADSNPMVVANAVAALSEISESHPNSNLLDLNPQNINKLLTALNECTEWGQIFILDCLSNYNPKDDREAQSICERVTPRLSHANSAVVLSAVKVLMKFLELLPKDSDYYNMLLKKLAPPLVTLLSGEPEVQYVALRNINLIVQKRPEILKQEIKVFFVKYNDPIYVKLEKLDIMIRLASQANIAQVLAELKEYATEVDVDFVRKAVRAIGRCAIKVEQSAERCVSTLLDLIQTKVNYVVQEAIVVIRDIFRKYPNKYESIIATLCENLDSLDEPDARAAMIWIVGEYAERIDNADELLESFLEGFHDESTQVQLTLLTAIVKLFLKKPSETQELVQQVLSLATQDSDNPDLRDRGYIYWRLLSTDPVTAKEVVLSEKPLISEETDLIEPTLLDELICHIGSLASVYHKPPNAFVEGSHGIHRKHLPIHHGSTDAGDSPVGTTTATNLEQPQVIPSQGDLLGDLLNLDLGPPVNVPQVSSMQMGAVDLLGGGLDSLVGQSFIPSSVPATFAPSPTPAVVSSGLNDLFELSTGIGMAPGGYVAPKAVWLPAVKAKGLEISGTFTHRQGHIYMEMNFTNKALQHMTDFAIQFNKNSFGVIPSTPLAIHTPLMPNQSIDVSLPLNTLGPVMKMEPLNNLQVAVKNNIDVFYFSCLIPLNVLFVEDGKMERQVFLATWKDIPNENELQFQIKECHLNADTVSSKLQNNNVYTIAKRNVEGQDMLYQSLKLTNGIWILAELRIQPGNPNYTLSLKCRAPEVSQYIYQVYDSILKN
Experiment [12] in a line: cytosolic pH regulators acting via V-ATPase – S. cerevisiae, pHLuorin, HTS validation (AID 504600; in the data active means response above about 15%;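 further: plate controls were DMSO for no effect and reference compound for full effect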). The settings on record: V-ATPase proton transport, at 10 µM, stronger effect = higher value.
In experiment [13] the test system is anti-desmoglein-3 scFv antibody binding to human DSG3. The experiment in a line: blockers of pathogenic pemphigus antibody–desmoglein-3 binding – biochemical, validation compound set, bead-based, flow cytometry, pilot screen (AID 588368;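 active means binding below the plate cutoff, the plate median minus 3 SD, with a reading above zero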;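 further: signal is the median channel fluorescence of bead-bound GFP antibody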). As to conditions: Protein G beads, DSG3-Fc, scFv-GFP binding, at 10 µM, stronger effect = lower value.
The subject of experiment [14] is Botulinum neurotoxin type F light chain protease (Clostridium botulinum). Kind of experiment: Clostridium botulinum type F light chain protease inhibitors, microsphere substrate cleavage, validation (AID 588459). As to conditions: multiplex microsphere protease substrate cleavage assay, flow cytometry; at 10 µM; stronger effect = higher value.
Experiment [15] addresses Botulinum neurotoxin type A (Clostridium botulinum) (UniProt P0DPI0). The experiment in a line: BoNT/A light chain protease inhibitors, biochemical, multiplex microsphere flow cytometry, validation set (AID 588460). The settings on record: at 10 µM, stronger effect = higher value.
For experiment [16], the target named is Lethal factor (Bacillus anthracis) (UniProt P15917). The experiment in a line: Bacillus anthracis lethal factor inhibition, microsphere flow cytometry protease assay, validation at 10 µM (AID 588461). As to conditions: multiplex microsphere protease cleavage assay, stronger effect = higher value.
Sequence of Lethal factor (Bacillus anthracis) (P15917 whole entry, looked up): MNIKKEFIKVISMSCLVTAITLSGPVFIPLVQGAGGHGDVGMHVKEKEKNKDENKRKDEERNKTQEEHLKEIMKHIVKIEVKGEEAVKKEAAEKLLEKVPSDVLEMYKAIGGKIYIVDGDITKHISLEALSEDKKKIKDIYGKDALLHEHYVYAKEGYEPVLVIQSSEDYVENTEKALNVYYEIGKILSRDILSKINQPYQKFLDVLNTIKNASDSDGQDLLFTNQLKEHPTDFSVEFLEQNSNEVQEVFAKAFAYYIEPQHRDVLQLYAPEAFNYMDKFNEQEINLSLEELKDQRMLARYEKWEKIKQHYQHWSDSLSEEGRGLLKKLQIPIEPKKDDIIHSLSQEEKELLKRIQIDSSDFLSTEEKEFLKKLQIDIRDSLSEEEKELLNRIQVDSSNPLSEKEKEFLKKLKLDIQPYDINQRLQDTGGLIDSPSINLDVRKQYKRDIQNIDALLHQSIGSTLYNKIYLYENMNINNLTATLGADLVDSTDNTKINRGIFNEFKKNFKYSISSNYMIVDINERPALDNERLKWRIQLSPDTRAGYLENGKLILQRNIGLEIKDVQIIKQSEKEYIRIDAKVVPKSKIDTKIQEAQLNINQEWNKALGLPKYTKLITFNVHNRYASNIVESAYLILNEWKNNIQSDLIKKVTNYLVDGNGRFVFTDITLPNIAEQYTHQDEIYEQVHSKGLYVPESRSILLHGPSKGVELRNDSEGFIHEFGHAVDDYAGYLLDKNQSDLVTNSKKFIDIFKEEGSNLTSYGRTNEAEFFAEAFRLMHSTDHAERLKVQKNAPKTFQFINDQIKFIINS
Experiment [17] can be described thus: Nile Red efflux blockade in pump-expressing yeast – validation compound set, multiplex, phenotypic, pilot screen (AID 588506;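 active means efflux inhibition above 0.42, the validation set average plus 4 SD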;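 further: Nile Red retained in cells so higher fluorescence means more efflux inhibition; 0 = negative control wells and 1 = enniatin B 25 µM full block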). As to conditions: S. cerevisiae pump-expressing triplex, Nile Red efflux flow cytometry; at 10 µM; stronger effect = higher value.
The target in experiment [18] is ATP-binding cassette sub-family B member 6 (Homo sapiens) (UniProt Q9NP58). Kind of experiment: blockers of ABCB6-driven porphyrin uptake – K562-ABCB6 cells, flow cytometry, validation set, pilot screen (AID 588550;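 active means inhibition above the screen-wide mean plus 3 SD, about 51%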;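 further: 0% = DMSO wells and 100% = benzethonium chloride 70 µM positive control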). As to conditions: K562-ABCB6 porphyrin accumulation, 1 h, at 10 µM, stronger effect = higher value.
Sequence of ATP-binding cassette sub-family B member 6 (Homo sapiens) (Q9NP58 whole entry, looked up): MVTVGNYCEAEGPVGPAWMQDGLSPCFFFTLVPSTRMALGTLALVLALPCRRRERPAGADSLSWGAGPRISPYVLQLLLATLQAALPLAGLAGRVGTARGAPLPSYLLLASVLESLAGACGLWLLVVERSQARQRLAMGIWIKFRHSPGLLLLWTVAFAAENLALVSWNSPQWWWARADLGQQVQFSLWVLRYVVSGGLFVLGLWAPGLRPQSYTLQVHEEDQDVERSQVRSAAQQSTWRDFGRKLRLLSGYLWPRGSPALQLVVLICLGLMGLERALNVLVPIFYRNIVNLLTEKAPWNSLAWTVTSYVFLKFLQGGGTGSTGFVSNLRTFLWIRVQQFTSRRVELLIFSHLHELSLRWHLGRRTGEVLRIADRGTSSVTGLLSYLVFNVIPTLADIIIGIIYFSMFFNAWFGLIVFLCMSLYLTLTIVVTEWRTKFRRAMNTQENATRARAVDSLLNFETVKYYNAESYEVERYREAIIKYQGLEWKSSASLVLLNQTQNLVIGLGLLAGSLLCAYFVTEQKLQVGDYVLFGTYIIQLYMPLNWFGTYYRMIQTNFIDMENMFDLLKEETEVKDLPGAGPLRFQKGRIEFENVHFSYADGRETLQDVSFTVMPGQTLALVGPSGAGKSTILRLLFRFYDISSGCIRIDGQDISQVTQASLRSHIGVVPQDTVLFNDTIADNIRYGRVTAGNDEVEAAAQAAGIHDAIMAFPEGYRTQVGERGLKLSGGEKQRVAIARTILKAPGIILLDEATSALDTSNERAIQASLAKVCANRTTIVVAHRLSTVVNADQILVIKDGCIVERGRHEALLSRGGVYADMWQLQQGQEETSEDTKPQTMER
Experiment [19] can be described thus: AML differentiation inducers, ER-HoxA9 marrow cells – cell-based, GFP/MAC1 double positive, flow cytometry, validation set, primary screen (AID 588685;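 active means differentiation response of at least 50%, scaled between solvent and reference control, from cells with both markers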;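 further: compound exposure lasts four days before antibody staining and flow analysis; 0% = DMSO wells and 100% = 5 µM fulvestrant positive control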). As to conditions: stronger effect = higher value.

Each structure is given as a SMILES string. Records with an inconclusive call do not appear. Activity calls are given as the source filed them. Unless noted, how the calls were made is not given here.

One may read the inhibition as the change of the read-out against control, counted positive when it falls.

Sequence of Beta-adrenergic receptor kinase 1 (Homo sapiens) (P25098 whole entry, looked up): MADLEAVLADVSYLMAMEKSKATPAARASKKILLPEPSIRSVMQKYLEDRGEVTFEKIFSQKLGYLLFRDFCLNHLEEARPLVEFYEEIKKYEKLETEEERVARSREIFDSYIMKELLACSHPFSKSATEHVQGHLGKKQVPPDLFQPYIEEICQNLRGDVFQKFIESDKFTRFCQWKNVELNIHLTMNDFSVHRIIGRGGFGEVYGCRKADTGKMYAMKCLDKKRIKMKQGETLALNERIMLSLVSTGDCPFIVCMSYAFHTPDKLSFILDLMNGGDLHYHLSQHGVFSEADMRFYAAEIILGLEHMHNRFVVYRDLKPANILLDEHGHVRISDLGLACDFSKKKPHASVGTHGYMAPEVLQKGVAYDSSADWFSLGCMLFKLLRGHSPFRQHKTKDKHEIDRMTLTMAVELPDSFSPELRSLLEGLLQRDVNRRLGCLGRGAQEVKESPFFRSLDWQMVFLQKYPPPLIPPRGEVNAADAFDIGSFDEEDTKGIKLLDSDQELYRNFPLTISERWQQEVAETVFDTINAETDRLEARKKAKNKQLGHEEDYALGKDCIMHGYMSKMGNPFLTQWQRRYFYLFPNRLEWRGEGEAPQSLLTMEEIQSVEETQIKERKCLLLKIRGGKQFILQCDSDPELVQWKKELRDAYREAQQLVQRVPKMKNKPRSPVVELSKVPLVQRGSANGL
Sequence of Botulinum neurotoxin type A (Clostridium botulinum) (P0DPI0 whole entry, looked up): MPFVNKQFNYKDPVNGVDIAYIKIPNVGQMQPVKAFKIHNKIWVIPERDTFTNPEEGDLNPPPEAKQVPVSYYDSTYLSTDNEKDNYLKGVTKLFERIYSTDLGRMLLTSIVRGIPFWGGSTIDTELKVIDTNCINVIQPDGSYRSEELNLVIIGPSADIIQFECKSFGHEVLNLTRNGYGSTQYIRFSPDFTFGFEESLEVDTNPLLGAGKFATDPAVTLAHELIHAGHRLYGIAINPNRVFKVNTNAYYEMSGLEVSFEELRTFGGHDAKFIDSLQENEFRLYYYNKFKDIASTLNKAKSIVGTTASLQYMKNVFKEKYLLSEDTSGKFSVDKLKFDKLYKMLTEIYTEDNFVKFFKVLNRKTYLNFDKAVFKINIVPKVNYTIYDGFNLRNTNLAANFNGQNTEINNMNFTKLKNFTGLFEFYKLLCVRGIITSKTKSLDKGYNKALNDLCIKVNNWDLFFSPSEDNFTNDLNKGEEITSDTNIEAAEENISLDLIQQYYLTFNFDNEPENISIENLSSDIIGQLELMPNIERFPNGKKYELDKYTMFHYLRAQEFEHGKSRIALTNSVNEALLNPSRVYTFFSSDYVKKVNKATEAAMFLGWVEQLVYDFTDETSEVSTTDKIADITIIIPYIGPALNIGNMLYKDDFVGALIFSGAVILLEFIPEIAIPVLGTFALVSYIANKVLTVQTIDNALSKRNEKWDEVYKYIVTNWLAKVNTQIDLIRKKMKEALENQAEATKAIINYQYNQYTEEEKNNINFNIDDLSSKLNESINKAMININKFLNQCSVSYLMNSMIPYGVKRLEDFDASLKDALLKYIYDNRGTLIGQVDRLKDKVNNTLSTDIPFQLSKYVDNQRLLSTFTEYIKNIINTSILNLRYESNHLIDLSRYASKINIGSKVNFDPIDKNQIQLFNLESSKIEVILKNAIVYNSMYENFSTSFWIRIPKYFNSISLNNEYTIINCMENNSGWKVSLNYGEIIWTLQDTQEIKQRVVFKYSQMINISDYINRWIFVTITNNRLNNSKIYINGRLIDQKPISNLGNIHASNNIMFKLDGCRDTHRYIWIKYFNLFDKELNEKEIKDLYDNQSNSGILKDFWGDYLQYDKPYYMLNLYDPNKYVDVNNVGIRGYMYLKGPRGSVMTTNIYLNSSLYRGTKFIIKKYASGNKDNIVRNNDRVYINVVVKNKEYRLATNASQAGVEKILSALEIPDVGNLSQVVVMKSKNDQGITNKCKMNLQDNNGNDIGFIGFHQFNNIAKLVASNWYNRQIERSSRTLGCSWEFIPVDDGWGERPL

For the compound `C#CCN(C)C(C)Cc1ccccc1` (stereo not given), the percent of DMSO control GFP in experiment [1] was 100% (inactive). For the same compound, the GFP response vs DMSO in experiment [2] was 108% (inactive); in experiment [4] it was 88.7% (inactive). In experiment [3], the percent response of DMSO control is 104% (inactive). Moreover, in experiment [5], the GFP response, % of DMSO was 102% (inactive). The compound also showed a double positive events in [6] of 62.5%. In addition, in experiment [6], the vesicle binding response is 225% (inactive). The inhibition in experiment [7] is 1.62% (inactive); in experiment [11], -6.88% (inactive); in experiment [14] it was -1% (inactive); in experiment [15], -0.6% (inactive); in experiment [16], 3.9% (inactive); in experiment [18] it was -12% (inactive). In addition, the superoxide response (% of plate) in [8] is 97.6% (inactive). Besides, in experiment [9], the aptamer binding inhibition is 3% (inactive). For the same compound, the response in experiment [10] is -1.41% (inactive); in [12], 3.03% (inactive). The binding (% of control) in [13] is 97.2% (inactive). In experiment [17], the efflux inhibition (fraction of control) is -0.1 (inactive). In addition, the differentiation response in experiment [19] is 15.9% (inactive).
With `CN1C(=O)N(C)C(=O)C2(Cc3ccccc3N3CCOCC32)C1=O` (stereo not given), the percent of DMSO control GFP in experiment [1] was 101% (inactive). Further, the GFP response vs DMSO in experiment [2] is 103% (inactive); in experiment [4], 93.7% (inactive). In experiment [3], the percent response of DMSO control is 102% (inactive). Also, in experiment [5], the GFP response, % of DMSO is 99.9% (inactive). In experiment [6], this compound returned a double positive events of 64.2%. For the same compound, the vesicle binding response in experiment [6] was 3430% (inactive). Moreover, the inhibition in experiment [7] is 8.28% (inactive); in experiment [11], -5.91% (inactive); in [14] it was 5% (inactive); in [15], 0.6% (inactive); in experiment [16], 1.1% (inactive); in experiment [18], 5% (inactive). Besides, the superoxide response (% of plate) in experiment [8] was 109% (inactive). Further, in experiment [9], the aptamer binding inhibition is 0% (inactive). In addition, the response in [10] was 4.14% (inactive); in experiment [12], 0.7% (inactive). Also, in experiment [13], the binding (% of control) was 102% (inactive). Moreover, in [17], the efflux inhibition (fraction of control) is 0.62 (active). Moreover, in experiment [19], the differentiation response was 0% (inactive).
`C[N+]1(C)[C@@H]2CC[C@H]1CC(OC(=O)C(CO)c1ccccc1)C2` (stereo not given in full): in experiment [1], the percent of DMSO control GFP was 105% (inactive). Moreover, the results for the GFP response vs DMSO in experiment [2] and in experiment [4] were 96.3% (inactive) and 113% (inactive), respectively. Moreover, the percent response of DMSO control in experiment [3] is 105% (inactive). In experiment [5], the GFP response, % of DMSO was 110% (inactive). In experiment [6], this compound showed a double positive events of 64.9%. In experiment [6], the vesicle binding response is 7000% (inactive). Besides, the inhibition in experiment [7] is -14.1% (inactive); in experiment [11], -5.05% (inactive); in experiment [14], 3.3% (inactive); in experiment [15], -0.2% (inactive); in experiment [16], -4.9% (inactive); in [18], 7% (inactive). For the same compound, the superoxide response (% of plate) in [8] is 91% (inactive). Further, the aptamer binding inhibition in [9] is 1% (inactive). For the same compound, the response was -8.13% (inactive) in experiment [10] and 0.35% (inactive) in experiment [12]. Also, in experiment [13], the binding (% of control) was 98% (inactive). The efflux inhibition (fraction of control) in experiment [17] was -0.1 (inactive). For the same compound, in experiment [19], the differentiation response is -15.2% (inactive).
With `CC12CN3CC(C)(CN(C1)C3c1cccs1)C2O` (stereo not given), the percent of DMSO control GFP in experiment [1] was 105% (inactive). Moreover, the GFP response vs DMSO in experiment [2] was 98.3% (inactive); in [4] it was 83.5% (inactive). The percent response of DMSO control in experiment [3] is 109% (inactive). Moreover, the GFP response, % of DMSO in [5] was 104% (inactive). In addition, in experiment [6], the double positive events turned out to be 67%. In experiment [6], the vesicle binding response was 976% (inactive). Besides, the inhibition in [7] is 4.73% (inactive); in experiment [11], 1.53% (inactive); in [14], -2.4% (inactive); in experiment [15], -1.2% (inactive); in experiment [16] it was 7.5% (inactive); in [18] it was 0% (inactive). Further, the superoxide response (% of plate) in experiment [8] was 106% (inactive). In experiment [9], the aptamer binding inhibition was 2% (inactive). In addition, the response was -7.61% (inactive) in [10] and 1.19% (inactive) in experiment [12]. Moreover, in experiment [13], the binding (% of control) was 98% (inactive). Also, in experiment [17], the efflux inhibition (fraction of control) is -0.07 (inactive). Further, the differentiation response in [19] is 0.24% (inactive).
Regarding `NC(=O)CN1CCCC1=O`, in experiment [1], the percent of DMSO control GFP was 95% (inactive). In addition, the GFP response vs DMSO in experiment [2] was 113% (inactive); in experiment [4], 73.2% (inactive). Besides, in [3], the percent response of DMSO control was 118% (inactive). For the same compound, the GFP response, % of DMSO in experiment [5] was 91% (inactive). The double positive events in experiment [6] came out at 54.5%. For the same compound, the vesicle binding response in experiment [6] is 191% (inactive). The inhibition in experiment [7] is 3.55% (inactive); in [11] it was -5.52% (inactive); in experiment [14], 1.5% (inactive); in experiment [15], 0.4% (inactive); in [16] it was 1.1% (inactive); in [18] it was 4% (inactive). Also, the superoxide response (% of plate) in [8] is 95.8% (inactive). The aptamer binding inhibition in experiment [9] was -4% (inactive). In addition, the results for the response in [10] and in experiment [12] were -20.5% (inactive) and 0.81% (inactive), respectively. Also, in [13], the binding (% of control) was 105% (inactive). Besides, the efflux inhibition (fraction of control) in experiment [17] was -0.09 (inactive). Also, the differentiation response in experiment [19] was -1.64% (inactive).
